# Measurements as given in the supplement of paper PMC8728848.
# The full list was thinned out, with the strongest signals kept by preference.
# B1: PX9961KLbvu-535-38-535 (Bacteroides vulgatus) (protein)
# chain: DKAYTDAESYTKGLHKIYSVWALSGQDGSSSSDISGLDAGNTALLRCWWTLQEQPTDEMKNAWNDAWCTEVNYMTWTTNKVEPIEGVYQRCMYIVALVNEFLKNIPNAPESIDKESYIAQARFNRAFAYYVLMDMFALPPFITEKNYSIEPAPLSREDLFNWIEAELNEIKPNLPSPRSEYGVADQAVASALLARMYLNAEIYTGKARYTECINACNEVIKAGYQLADNYADLFKADNGENPDTKKEIIYPIIFDGDKTQSWGMAAIIIGARGAEDKDVLLAHSGVDQGWAGFRATSNLVHLFDFQNDEEPKASEIQDKRGIFYDKGRSIDITSSVSGTFETEGWSVFKFSNLNSNGQPGKNTLWVDTDFPMFRLGDIYLMYAEAVARGGEGSKASAVEYINALRKRAYGDDKHNISENWLEENNFRNLLDERGRELYWEGIRRTDLVRFDLLTSGSYTWDFKGGINTGVGVNKRYNVYPIPVTDLTVNGNLQQNEGY
# Legend:
# Assay in all cases: glycan array binding signal (z-score within array); higher = stronger binding
# Settings in all cases: glycan notation: IUPAC condensed, linker removed
# [1] = target: Gal3S(b1-3)GalNAc
# Summary of the method: (§1)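 The binding signal is a Z-score computed within each array. Data were drawn from 3228 arrays in the Consortium for Functional Glycomics database, restricted to those with a known protein sequence. Scores were averaged over arrays of the same protein sequence at different concentrations or buffers, and over linkers, and negative values can be taken as non-binding.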
# [2] = target: Gal3S(b1-4)Glc
# Summary of the method: as §1
# [3] = target: Gal6S(b1-3)GlcNAc
# Summary of the method: as §1
# [4] = target: Gal6S(b1-3)GlcNAc6S
# Summary of the method: as §1
# [5] = target: GalNAc(b1-3)GalNAc
# Summary of the method: as §1
# [6] = target: GalNAc(b1-4)GlcNAc(b1-3)GalNAc(b1-4)GlcNAc
# Summary of the method: as §1
# [7] = target: Glc(b1-4)Glc
# Summary of the method: as §1
# [8] = target: GlcA(b1-3)Gal
# Summary of the method: as §1
# [9] = target: GlcA3S(b1-3)Gal(b1-4)GlcNAc(b1-3)Gal(b1-4)Glc
# Summary of the method: as §1
# [10] = target: GlcNAc(a1-4)Gal(b1-4)GlcNAc(b1-3)Gal(b1-4)[Fuc(a1-3)]GlcNAc(b1-3)Gal(b1-4)[Fuc(a1-3)]GlcNAc
# Summary of the method: as §1
# [11] = target: GlcNAc(b1-2)Gal(b1-3)GalNAc
# Summary of the method: as §1
# [12] = target: GlcNAc(b1-2)Man(a1-3)[GlcNAc(b1-2)Man(a1-6)]Man(b1-4)GlcNAc(b1-4)GlcNAc
# Summary of the method: as §1
# [13] = target: GlcNAc(b1-2)[GlcNAc(b1-4)]Man(a1-3)[GlcNAc(b1-4)][GlcNAc(b1-2)Man(a1-6)]Man(b1-4)GlcNAc(b1-4)GlcNAc
# Summary of the method: as §1
# [14] = target: GlcNAc(b1-2)[GlcNAc(b1-6)]Man(a1-6)[GlcNAc(b1-2)Man(a1-3)]Man(b1-4)GlcNAc(b1-4)[Fuc(a1-6)]GlcNAc
# Summary of the method: as §1
# [15] = target: GlcNAc(b1-3)Gal(b1-4)GlcNAc(b1-3)Gal(b1-4)GlcNAc(b1-2)Man(a1-3)[GlcNAc(b1-3)Gal(b1-4)GlcNAc(b1-3)Gal(b1-4)GlcNAc(b1-2)Man(a1-6)]Man(b1-4)GlcNAc(b1-4)[Fuc(a1-6)]GlcNAc
# Summary of the method: as §1
# [16] = target: GlcNAc(b1-3)Gal(b1-4)GlcNAc(b1-3)Gal(b1-4)GlcNAc(b1-3)Gal(b1-4)GlcNAc(b1-3)Gal(b1-4)GlcNAc(b1-2)[GlcNAc(b1-3)Gal(b1-4)GlcNAc(b1-3)Gal(b1-4)GlcNAc(b1-3)Gal(b1-4)GlcNAc(b1-3)Gal(b1-4)GlcNAc(b1-6)]Man(a1-6)[GlcNAc(b1-3)Gal(b1-4)GlcNAc(b1-3)Gal(b1-4)GlcNAc(b1-3)Gal(b1-4)GlcNAc(b1-3)Gal(b1-4)GlcNAc(b1-2)Man(a1-3)]Man(b1-4)GlcNAc(b1-4)[Fuc(a1-6)]GlcNAc
# Summary of the method: as §1
# [17] = target: GlcNAc(b1-3)[GlcNAc(b1-4)][GlcNAc(b1-6)]GlcNAc
# Summary of the method: as §1
# [18] = target: GlcNAc(b1-4)GlcNAc(b1-4)GlcNAc(b1-4)GlcNAc(b1-4)GlcNAc
# Summary of the method: as §1
# [19] = target: Man(a1-3)[Man(a1-6)]Man
# Summary of the method: as §1
# [20] = target: Man(a1-3)[Man(a1-6)]Man(a1-6)[Man(a1-2)Man(a1-3)]Man(b1-4)GlcNAc(b1-4)GlcNAc
# Summary of the method: as §1
# [21] = target: Neu5Ac(a2-3)Gal(b1-3)[Fuc(a1-4)]GlcNAc
# Summary of the method: as §1
# [22] = target: Neu5Ac(a2-3)Gal(b1-3)]Neu5Ac(a2-3)Gal(b1-4)]GlcNAc
# Summary of the method: as §1
# [23] = target: Neu5Ac(a2-3)Gal(b1-4)GlcNAc(b1-2)Man(a1-3)[GlcNAc(b1-4)][Neu5Ac(a2-3)Gal(b1-4)GlcNAc(b1-2)Man(a1-6)]Man(b1-4)GlcNAc(b1-4)GlcNAc
# Summary of the method: as §1
# [24] = target: Neu5Ac(a2-3)Gal(b1-4)GlcNAc(b1-2)Man(a1-3)[Neu5Ac(a2-3)Gal(b1-4)GlcNAc(b1-2)Man(a1-6)]Man(b1-4)GlcNAc(b1-4)[Fuc(a1-6)]GlcNAc
# Summary of the method: as §1
# [25] = target: Neu5Ac(a2-3)Gal(b1-4)GlcNAc(b1-3)Gal(b1-4)GlcNAc(b1-3)Gal(b1-4)GlcNAc
# Summary of the method: as §1
# [26] = target: Neu5Ac(a2-3)Gal(b1-4)[Fuc(a1-3)]GlcNAc(b1-3)GalNAc
# Summary of the method: as §1
# [27] = target: Neu5Ac(a2-8)Neu5Gc(a2-3)Gal(b1-4)GlcNAc
# Summary of the method: as §1
binder,measurement,setting,value
B1,glycan array binding signal (z-score),[1],-0.326
same,glycan array binding signal (z-score),[2],1.38
same,glycan array binding signal (z-score),[3],0.63
same,glycan array binding signal (z-score),[4],1.44
same,glycan array binding signal (z-score),[5],-0.606
same,glycan array binding signal (z-score),[6],-0.094
same,glycan array binding signal (z-score),[7],-0.497
same,glycan array binding signal (z-score),[8],-0.742
same,glycan array binding signal (z-score),[9],-0.814
same,glycan array binding signal (z-score),[10],0.673
same,glycan array binding signal (z-score),[11],0.183
same,glycan array binding signal (z-score),[12],-0.632
same,glycan array binding signal (z-score),[13],1.4
same,glycan array binding signal (z-score),[14],0.105
same,glycan array binding signal (z-score),[15],1.82
same,glycan array binding signal (z-score),[16],1.39
same,glycan array binding signal (z-score),[17],-0.666
same,glycan array binding signal (z-score),[18],-0.429
same,glycan array binding signal (z-score),[19],-0.077
same,glycan array binding signal (z-score),[20],0.357
same,glycan array binding signal (z-score),[21],1.01
same,glycan array binding signal (z-score),[22],-0.578
same,glycan array binding signal (z-score),[23],-0.451
same,glycan array binding signal (z-score),[24],0.475
same,glycan array binding signal (z-score),[25],-0.106
same,glycan array binding signal (z-score),[26],0.19
same,glycan array binding signal (z-score),[27],19.4
